# Measurements from PubChem BioAssay (NCATS).
# Inconclusive results are not listed. Entries that show only a call come without a potency. Activity calls are given as the source filed them. Calls come from the whole dose curve; as a rule, active = well fitted cell-killing curve with a large enough effect; inconclusive = small, poorly fitted or top-dose-only effect; inactive = flat fitted curve, though single readings scatter.
# Test: Cell Viability - LYMP2-013 (AID 970); note: nearly all actives have a fitted effect of over 55% in size
# Details: LYMP2-013 lymphoblastoid cells viability; series mostly up to 92.2 µM
# Source text: NIH Chemical Genomics Center [NCGC]
# NIH Molecular Libraries Screening Centers Network [MLSCN]
# National Institutes of Environmental Health Sciences [NIEHS]
# National Toxicology Program [NTP]
# We have developed a 1536-well cell-based assay for quantitative high throughput screening (qHTS) against a number of cell lines to determine in vitro cytotoxicity of small molecules. This particular assay uses a human lymphoblastoid cell line (LYMP2-013) purchased from Coriell Institute for Medical Research.
# NCGC Assay Protocol Summary:
# The CellTiter-Glo luminescent cell viability assay (Promega) is a homogeneous method to measure the number of viable cells in culture. The end point readout of this assay is based on quantitation of intracellular ATP, an indicator of metabolic activity, using the luciferase reaction. Luciferase catalyzes the oxidation of beetle Luciferin to oxyluciferin and light in the presence of ATP. The luminescent signal is proportional to amount of ATP present.
# Using the CellTiter-Glo luminescent cell viability assay, the amount of cellular ATP was measured in the lymphoblastoid cell line with complete culture medium following compound treatment for 24 hours. The assay was performed in opaque white Kalypsys 1536-well plates. In the screen, tetraoctylammonium bromide was used as positive control. Library compounds were measured for their ability to cause acute toxicity in the cell line, as reflected by a decrease in intracellular ATP levels, in a concentration-dependent manner. […] AC50 values were determined from concentration-response data modeled with the standard Hill equation.
# qHTS protocol for CellTiter Glo lymphoblastoid cellular assay
# [Step] [Parameter] [Value] [Description]
# 1. Reagent; 5 uL; 2500 lymphoblastoid cells/well
# 2. Time; 5 hr; 37 C incubation
# 4. Controls; 23 nL; Tetraoctylammonium bromide 6.4pM to 92 uM
# 5. Time; 24 hr; 37 C incubation
# 6. Reagent; 5 uL; CellTiter Glo reagent
# 7. Time; 30 min; Room Temperature
# 8. Detection; Luminescence; Viewlux plate reader
# Keywords: cell viability, cytotoxicity, lymphoblastoid cell line, luminescence, NTPHTS, NTPHTS_NCGC, NIEHS, DSSTox, MLSMR, MLSCN, NIH Roadmap, qHTS, NCGC
# Potency is the fitted concentration of half-maximal effect.
row,SMILES,Potency
1,C=CC(N)=O,inactive
2,ClC(Cl)=C(Cl)C(Cl)=C(Cl)Cl,inactive
3,ClC1=C(Cl)C2(Cl)C3C4CC(C5OC45)C3C1(Cl)C2(Cl)Cl (stereo not given),39.8 µM (active)
4,C[C@H]1CCCC(=O)CCC/C=C/c2cc(O)cc(O)c2C(=O)O1,inactive
5,CCC[CH2][Sn]([Cl])([Cl])[Cl],inactive
6,Cc1ccccc1N,inactive
7,C=C(C)C#N,inactive
8,COC1=CC(=O)O[C@@H](/C=C/c2ccc3c(c2)OCO3)C1,inactive
9,C=C(C)C(=O)OCC1CO1 (stereo not given),inactive
10,Cc1ccc2ccccc2c1,inactive
11,C=CCc1ccc(OC)cc1,inactive
12,Brc1ccc(Oc2cc(Br)c(Br)cc2Br)c(Br)c1,inactive
13,ClC(Cl)=C(Cl)Cl,inactive
14,CCSC(=O)Cl,inactive
15,CCCCOCCOP(=O)(OCCOCCCC)OCCOCCCC,inactive
16,OCC1CO1 (stereo not given),inactive
17,C=CC1CC=CCC1 (stereo not given),inactive
18,c1ccc2c(c1)CCCC2,inactive
19,Nc1ccc(Br)cc1,inactive
20,CC(C)(C)OOC(C)(C)C,inactive

row,SMILES,Potency
1,O=[N+]([O-])c1ccc(Cl)c(Cl)c1,inactive
2,CCOP(=S)(OCC)SCSC(C)(C)C,inactive
3,c1nc[nH]n1,inactive
4,Clc1nc(Cl)nc(Cl)n1,inactive
5,OCC(Br)CBr (stereo not given),inactive
6,O=[N+]([O-])c1cccc2ccccc12,inactive
7,C1CCC2CCCCC2C1 (stereo not given),inactive
8,Brc1ccccc1,inactive
9,Nc1c(Cl)c(Cl)nc(C(=O)O)c1Cl,inactive
10,ClCBr,inactive
11,CCCCOC(=O)c1ccccc1C(=O)OCCCC,inactive
12,C=CCOC(C)=O,inactive
13,S=C=Nc1cccc2ccccc12,inactive
14,CC(C)(c1ccccc1)c1ccc(O)cc1,inactive
15,CC(O)CCl (stereo not given),inactive
16,Clc1cccc(C(Cl)(Cl)Cl)n1,inactive
17,C=CC(C)=O,inactive
18,CCCSC(=O)Cl,inactive
19,CCOP(=S)(OCC)Oc1ccc([N+](=O)[O-])cc1,inactive
20,C=CCOC(=O)c1ccccc1N,inactive
